Measurements published in PubChem BioAssay (Tox21).
Inconclusive results are not listed. A number with no mark means an inactive call. The source made the active and inactive calls. The call rests on the fitted dose curve; in most records, active means well fitted inhibition curve with a large enough effect in the repeat runs; inconclusive means weak or mixed curves; inactive means no such curve, though single readings can be large or run the other way.

Assay: qHTS assay to identify small molecule antagonists of the thyroid receptor (TR) signaling pathway (AID 743065); further: nearly all actives have a fitted effect of over 55% in size
Conditions: GH3.TRE-Luc, T3-stimulated luciferase inhibition, 23.5 h; series mostly up to 70.3 µM; activity, negative = inhibition: at the top concentration
Excerpt: U.S. Tox21 Program National Center for Advancing Translational Sciences [NCATS] NIH Chemical Genomics Center [NCGC] U.S. Environmental Protection Agency [EPA] National Institutes of Environmental Health Sciences [NIEHS] National Toxicology Program [NTP] U.S. Food and Drug Administration [FDA] Tox21 Assay Overview: Thyroid receptor (TR), a nuclear hormone receptor, plays an important role in development, proliferation, differentiation, metabolism, brain function, and cardiovascular system. […] To profile the Tox21 10K compound library in TR signaling, a cell-based GH3-TRE-Luc assay (GH3.TRE-Luc cell line, developed by the laboratory of Dr. Albertinka J. Murk, Wageningen University) was used to measure the inhibition of TR. GH3 (rat pituitary tumor) cells stably expressing a TR activity sensor consisting of two TR response elements and a luciferase reporter gene.
Tox21 Assay Protocol Summary: GH3.TRE-Luc cells were dispensed at 1500 cells/4 uL/well into 1536-well white solid bottom plates using a Multidrop Combi dispenser (Thermo Fisher Scientific Inc., Waltham, MA). After the assay plates were incubated at 37 C for 4 hours, 23 nL of library compound or DMSO controls was transferred to the assay plates by a pintool station (Kalypsys, San Diego, CA), followed by addition of 1 ul of T3 (1 nM, final concentration in the wells) to stimulate TR transactivation. The assay plates were incubated at 37 C for 23.5 h, and then 1 uL of CellTiter-Fluor reagent (Promega, Madision, WI) of measuring cytotoxicity was added to each well using a Bioraptr Flying Reagent Dispenser (FRD) workstation (Beckman Coulter, Indianapolis, IN, USA). The plates were incubated at 37 C and 5% CO2 for additional 30 min, and fluorescence intensity was measured by a ViewLux plate reader (PerkinElmer, Shelton, CT). For measuring luciferase reporter gene activity, 4 uL of ONE-Glo Luciferase Assay reagent (Promega) was added to each well using a Bioraptr FRD (Beckman Coulter), followed by 30 min incubation at room temperature. The luminescence intensity of plates was recorded by a ViewLux plate reader (PerkinElmer, Shelton, CT).
On the % scale 0 is the no-effect control and ±100 the full control effect; potency means the concentration at half of the fitted maximal effect.

Point of comparison: `CCOC(=O)CC(SP(=S)(OC)OC)C(=O)OCC` (stereo not given), “activity, negative = inhibition” value 0.487%. Against it:
- Cc1cccc2sc3nncn3c12 — higher, 10%
- CCCC(C)C1(CC)C(=O)N=C(S)NC1=O (stereo not given) — lower, -5.53%
- CCOP(=S)(OCC)Oc1ccc(Cl)cc1Cl — lower, -5.24%
- CCC1(c2ccccc2)CCC(=O)NC1=O (stereo not given) — lower, -0.67%
- OCC(Cl)CCl (stereo not given) — higher, 10.6%
- CC1N=C(N)OC1c1ccccc1 (stereo not given) — lower, -9.58%
- CC(C)(C)C(=O)C(Cl)Cl — higher, 2.19%
- Clc1ccc(C(Cl)(Cl)Cl)cn1 — lower, -0.1%
- CCOC1Oc2ccc(OS(C)(=O)=O)cc2C1(C)C (stereo not given) — higher, 0.942%
- N[C@@H](Cc1ccc(Oc2cc(I)c(O)c(I)c2)c(I)c1)C(=O)O — lower, -0.92%
- Cc1ccc(Cl)c(O)c1 — higher, 5.93%
- O=C(O)C(F)(F)C(F)(F)C(F)(F)C(F)(F)C(F)(F)C(F)(F)F — lower, -0.0413%
- CC#Cc1cc(C)nc(Nc2ccccc2)n1 — lower, -26.2%
- C=CCCC#N — lower, -0.203%
- Cc1ccc2c(c1)C1CN(C)CCC1N2 (stereo not given) — higher, 0.886%
- Cc1ccc(-c2nc3ccc(C)cn3c2CC(=O)N(C)C)cc1 — lower, 0.288%
- O=P(O)(O)c1ccccc1 — lower, -0.352%
- CC(C)(C)NC[C@H](O)c1ccc(O)cc1Cl — lower, -5.68%
- CC(C)N(Cc1ccccc1)C(=O)C(C)(C)C — higher, 4.37%
- CC(Cl)(Cl)Cl — higher, 2.5%
- ClCCCCCCCl — higher, 0.922%
- CCN(CCO)CCO — higher, 9.8%
- CN=CNc1ccc(C)cc1C — higher, 7.21%
- CCNc1nc(Cl)nc(NC(C)(C)C)n1 — lower, -0.164%

Point of comparison: `Oc1ccc2c3c1O[C@H]1[C@@H](O)C=C[C@H]4[C@@H](C2)NCC[C@@]341`, “activity, negative = inhibition” value 13.2% [at 95 µM]. Against it:
- CCSC(=O)Cl — lower, 4.68% [at 95 µM]
- O=C(Cl)CCl — lower, -0.0953% [at 95 µM]
- C#CC(C)(C)O — lower, -1.48% [at 95 µM]
- O=S1(=O)OCCO1 — lower, 0.461% [at 95 µM]
- BrCCc1ccccc1 — lower, 0.587% [at 95 µM]
- COP(=O)(O)OC — lower, -3.69% [at 95 µM]

In the case of `CCCCCCC(=O)CCCCCC/C=C/C[C@@H](O)[C@H](O)[C@@](N)(CO)C(=O)O`, the Potency is reported as “inactive”.
With `N#CN` the Potency was “inactive”.
In the case of `ClCC1CO1` (stereo not given), the Potency is reported as “inactive”.
In the case of `C=CCN1CC[C@]23CCCC[C@H]2[C@H]1Cc1ccc(O)cc13`, the Potency is reported as 29.8 µM (active).
For `CCc1cc(OC)c(C[C@H](C)N)cc1OC`, the Potency was 31.9 µM (active).

Work on `Clc1cc2c(cc1Cl)Oc1cc(Cl)c(Cl)cc1O2` yielded an activity, negative = inhibition of 0.19% [at 0.341 µM].

Point of comparison: `C[C@@H](N)[C@@H](O)c1ccccc1`, “activity, negative = inhibition” value 0.702% [at 32.5 µM]. Against it:
- O=P(O)(O)CN(CP(=O)(O)O)CP(=O)(O)O — higher, 3.01% [at 32.5 µM]
